Several values for one entry are separate records, joined by “and”; a condition that tells them apart may be missing. Equal values may be shown once. Out of some 5,600 compounds screened, about 150 (2.7%) showed an effect of 50% or more. This excerpt belongs to a sample that is enriched for strong results.
Key:
[1] = target: T1, Protein deacetylase HDAC6 (Homo sapiens) (UniProt Q9UBN7); details: at 10 µM
T1 sequence (whole entry): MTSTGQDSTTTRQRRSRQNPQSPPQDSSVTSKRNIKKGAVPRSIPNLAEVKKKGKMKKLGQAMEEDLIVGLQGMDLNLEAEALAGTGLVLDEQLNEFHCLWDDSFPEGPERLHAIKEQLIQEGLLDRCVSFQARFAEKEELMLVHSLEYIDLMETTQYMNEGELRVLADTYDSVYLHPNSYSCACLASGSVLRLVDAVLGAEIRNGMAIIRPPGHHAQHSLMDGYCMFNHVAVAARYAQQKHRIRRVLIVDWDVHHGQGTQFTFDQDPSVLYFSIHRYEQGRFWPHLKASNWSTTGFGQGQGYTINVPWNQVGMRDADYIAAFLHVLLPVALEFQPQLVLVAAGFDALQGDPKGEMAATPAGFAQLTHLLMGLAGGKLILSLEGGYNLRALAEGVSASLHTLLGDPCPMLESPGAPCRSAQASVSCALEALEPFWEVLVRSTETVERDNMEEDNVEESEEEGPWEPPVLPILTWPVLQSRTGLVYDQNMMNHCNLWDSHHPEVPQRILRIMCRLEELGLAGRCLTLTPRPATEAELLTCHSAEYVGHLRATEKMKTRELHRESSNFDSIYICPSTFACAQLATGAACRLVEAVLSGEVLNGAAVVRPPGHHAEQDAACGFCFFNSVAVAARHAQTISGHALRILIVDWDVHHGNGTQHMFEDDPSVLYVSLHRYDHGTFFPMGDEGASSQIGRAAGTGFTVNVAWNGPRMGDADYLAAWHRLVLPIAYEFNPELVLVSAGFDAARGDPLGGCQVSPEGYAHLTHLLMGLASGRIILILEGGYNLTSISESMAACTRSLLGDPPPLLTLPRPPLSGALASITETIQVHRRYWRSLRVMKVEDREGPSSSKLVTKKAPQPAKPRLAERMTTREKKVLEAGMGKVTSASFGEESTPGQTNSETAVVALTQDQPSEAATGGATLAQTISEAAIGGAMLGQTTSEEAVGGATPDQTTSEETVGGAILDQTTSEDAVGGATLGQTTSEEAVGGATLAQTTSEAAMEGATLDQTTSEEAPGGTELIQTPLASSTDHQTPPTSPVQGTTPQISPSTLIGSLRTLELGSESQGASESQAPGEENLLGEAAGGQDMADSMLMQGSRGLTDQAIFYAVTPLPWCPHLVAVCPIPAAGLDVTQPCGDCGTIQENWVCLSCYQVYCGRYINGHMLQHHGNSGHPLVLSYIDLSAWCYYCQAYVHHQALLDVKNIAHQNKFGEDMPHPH

[2] = target: Protein deacetylase HDAC6 (Homo sapiens) (UniProt Q9UBN7); details: at 10 µM; remark: listed apart in the source

Row | Compound | inhibition [1] | inhibition [2] [%]
1 | O=c1c2ccccc2[se]n1-c1ccccc1 | 52.4% | 
2 | COc1ccc(Nc2ccn(-c3ccccc3)n2)cc1 | 66.8% | 
3 | COc1ccc(NS(=O)(=O)c2ccc(/N=N/c3ccc(O)c(C(=O)O)c3)cc2)nn1 | -4.06% | 
4 | O=C(Oc1ccccc1)c1ccccc1O | 59.6% | 
5 | CCOC(=O)C1=C(N)Oc2ccc(Br)cc2[C@H]1[C@H](C#N)C(=O)OCC | 13.4% | 
6 | CC(C)C(=O)SCCCCC[C@H](NC(=O)OC(C)(C)C)C(=O)NC12CC3CC(CC(C3)C1)C2 | 52.4% | 
7 | SATRAPLATIN, CHEMBL3833367 |  | -6.7
8 | CC(C)(S)C(=O)N[C@@H](CS)C(=O)O | 6.63% | 
9 | CN1CCN(Cc2ccc(Nc3ncc(Cl)c(Nc4ccccc4S(=O)(=O)N(C)C)n3)cc2)CC1 | -1.57% | 
10 | O=C(O)c1ccc2c(c1)C(=O)N(c1cccc(Oc3ccc([N+](=O)[O-])cc3)c1)C2=O | 23.5% | 
11 | CNC(=O)N(C)N=O | -4.29% | 
12 | C[N+](C)(C)[C@@H](Cc1c[nH]c(=S)[nH]1)C(=O)[O-] | 0.31% | 
13 | CCOC(=O)Nc1nc2ccccc2[nH]1 | 20.3% | 
14 | COc1cccc(OC)c1-c1ccc(C[C@H](NC(=O)c2c(Cl)cccc2Cl)C(=O)O)cc1 | -2.4% | 
15 | CN1[C@H]2C[C@H](OC(=O)[C@H](CO)c3ccccc3)C[C@@H]1[C@@H](O)C2 (racemic) | 0.83% | 
16 | COc1ccccc1OC(=O)c1ccccc1OC(C)=O | -4.29% | 
17 | CC(C)c1ccc(C(=O)c2cccs2)c(SCCCCCCCCN(C)C)n1 | 3.78% | 
18 | Cc1cccc(C)c1NC(=O)[C@H]1CCCCN1C | 2.44% | 
19 | CN(C)C(=S)SC(=S)N(C)C | 12.2% | 
20 | CC1(C)[C@@H]2C[C@H]1[C@@](C)(O)[C@@H](O)C2 | -1.04% | 
21 | Cc1ccc(S(=O)(=O)Nc2ccc3c(c2)c(C(=O)C(F)(F)F)cn3CC(=O)N[C@@H](CC(C)C)C(=O)O)cc1 | -4.82% | 
22 | NC[C@H]1O[C@H](O[C@H]2[C@H](O[C@@H]3O[C@H](CO)[C@@H](O)[C@H]3O)[C@@H](O)[C@H](N)C[C@@H]2N)[C@H](N)[C@@H](O)[C@@H]1O | -5.95% and -3.47% | 
23 | c1ccc(OCc2ccc(CCCN3CCOCC3)cc2)cc1 | 22.1% | 
24 | O=C(CC1CC(c2ccc(F)cc2F)=NO1)N1CCOCC1 (racemic) | 64.3% | 
25 | CC(C)C1=C2[C@H]3CC[C@@H]4[C@@]5(C)CC[C@H](OC(=O)CC(C)(C)C(=O)O)C(C)(C)[C@@H]5CC[C@@]4(C)[C@]3(C)CC[C@@]2([C@@H](O)CN(CCN(C)C)Cc2ccc(Cl)cc2)CC1=O | -0.39% | 
26 | N#CC(c1ccccc1)(c1ccccc1)c1ccccc1Cl | -3.49% | 
27 | O=C(c1cc(S(=O)(=O)Nc2ccccc2F)c(F)cc1Cl)N1CCN2CCC[C@@H]2C1 | -3.32% | 
